ELG1 repair inh – blocks ELG1-dependent DNA repair in HEK293T cells | HEK293T ELG1-luciferase reporter, luminescence, 16 h; DNA damage induced by 5-fluorouridine | Potency, µM (series often up to 46.1 µM), hits mostly inhibitors | 2.3% of 330,000 active; note: nearly all actives have a fitted effect of over 55% in size
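Reporter activity after DNA damage by 5-fluorouridine is monitored. Compound-treated cells incubate 16 hr at 37 °C, then ONE-Glo is added for 30 min before luminescence reading.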
TDP1 cell CPT – growth inhibition of DT40 Tdp1-/-;hTDP1 cells with camptothecin (screen for TDP1 inhibitors); chicken DT40 Tdp1-/-;hTDP1 cells + 20 nM CPT, ATP luminescence, 48 h; Potency, µM (series often up to 46.2 µM), hits mostly inhibitors; 12% of 420,000 active; AID 686979; note: nearly all actives have a fitted effect of over 55% in size
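Chicken DT40 Tdp1-/- cells complemented with human TDP1, 400 cells/well, exposed to compounds plus 20 nM camptothecin for at least 48 h at 37 C; viability read as ATP content by CellTiter-Glo luminescence.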
ALOX12 inh – ALOX12 (human) lipoxygenase inhibition; P18054; purified 12hLO, xylenol orange hydroperoxide absorbance; Potency, µM (top dose mostly 108 µM), usual class: inhibitors; 1.1% of 580,000 active
Target sequence (P18054 whole entry, looked up): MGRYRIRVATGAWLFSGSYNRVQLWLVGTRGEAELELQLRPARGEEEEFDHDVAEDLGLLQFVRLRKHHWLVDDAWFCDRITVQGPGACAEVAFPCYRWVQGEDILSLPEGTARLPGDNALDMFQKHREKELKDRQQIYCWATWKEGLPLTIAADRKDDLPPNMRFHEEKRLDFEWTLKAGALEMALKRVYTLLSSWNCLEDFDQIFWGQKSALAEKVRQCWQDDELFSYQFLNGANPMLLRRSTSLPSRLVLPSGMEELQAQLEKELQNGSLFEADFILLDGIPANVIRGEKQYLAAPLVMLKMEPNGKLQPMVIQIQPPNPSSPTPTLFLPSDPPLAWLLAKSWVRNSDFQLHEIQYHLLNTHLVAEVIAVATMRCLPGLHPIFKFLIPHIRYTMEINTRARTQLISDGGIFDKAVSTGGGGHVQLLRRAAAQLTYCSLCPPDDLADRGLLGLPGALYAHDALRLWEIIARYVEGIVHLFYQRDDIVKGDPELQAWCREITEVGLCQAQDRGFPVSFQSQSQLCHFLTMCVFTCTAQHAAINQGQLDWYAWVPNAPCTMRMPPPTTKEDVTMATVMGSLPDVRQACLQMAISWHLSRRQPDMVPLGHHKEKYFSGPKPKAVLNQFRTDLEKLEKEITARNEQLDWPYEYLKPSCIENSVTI
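Purified human 12hLO (150 nM final) in 25 mM Hepes, 0.01% Triton X-100, pH 7.0 was preincubated 15 min at room temperature with compound. Then 40 uM arachidonic acid was added, 30 min. Hydroperoxide was read by Fe-XO absorbance ratio 573/405 nm.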
Gal4-VP16 FLuc – Gal4-VP16 reporter inhibition counter-screen | Drosophila S2 Gal4-VP16 UAS-luciferase, luminescence, 20 h | Potency, µM (top dose mostly 53.6 µM), usual class: inhibitors | 3.5% of 310,000 active | AID 2546;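 note: Gal4-VP16 expression switched on by copper sulfate through the metallothionein promoter; nearly all actives have a fitted effect of over 50% in size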
RORgamma inh – ROR gamma (mouse) transcription inhibition | P51450 | Drosophila S2 Gal4-RORgamma UAS-luciferase reporter, 20 h | Potency, µM (highest dose often 53.6 µM), usual class: inhibitors | 5.4% of 310,000 active; note: nearly all actives have a fitted effect of over 60% in size
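Drosophila Schneider cells stably carrying a metallothionein-driven Gal4 DBD–ROR gamma fusion and a UAS-Photinus luciferase reporter were exposed to compound for 1 hr, then induced with copper sulfate (700 uM final) for 20 hr at ambient temperature before luminescence reading.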
DT40 TDP1 no CPT – qHTS for Inhibitors of human tyrosyl-DNA phosphodiesterase 1 (TDP1): qHTS in cells in absence of CPT | DT40 Tdp1-/- hTDP1 cells, no CPT, ATP luminescence, 48 h | Potency, µM (top dose mostly 46.2 µM), most hits filed as inhibitors | 15% of 420,000 active | AID 686978, 2013; note: nearly all actives have a fitted effect of over 55% in size
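A cellular qHTS used chicken DT40 cells lacking endogenous Tdp1 but carrying stably transfected human TDP1. Compounds were applied without camptothecin, and cell growth kinetics were judged by ATP-dependent luminescence after ≥48 hr.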
A number is an active result; [ ] = dose if it differs, or a comment. Most compounds without a hit are left out; they make up all but 15% or so of the library. Calls come from the whole dose curve; as a rule, active = well fitted curve in the direction sought with a large enough effect; inconclusive = small, poorly fitted or top-dose-only effect, or another doubt; inactive = no such curve, though single readings can be large; an effect the other way counts as inactive or inconclusive.

What do the screens show for `CC(C)Cn1cnc2c1c(=O)n(CC(=O)NCC(F)(F)F)c(=O)n2Cc1ccccc1`?
ALOX12 inh: inactive

What do the screens show for `CCN(C1CCOCC1)C1CN(C(=O)c2ccoc2)C1`?
ALOX12 inh: inactive

How did Cn1nc2n(c1=O)CCNCC2 do in these assays?
ALOX12 inh: inactive

How did Cc1csc2c(N3CCN(C(=O)Nc4ccc(Cl)c(Cl)c4)CC3)ncnc12 do in these assays?
ELG1 repair inh: 18µM; TDP1 cell CPT: inconclusive; ALOX12 inh: inconclusive; Gal4-VP16 FLuc: inactive; RORgamma inh: inconclusive; DT40 TDP1 no CPT: 21µM

How did Cc1c(-c2ccc(F)cc2)nc(N)c(C#N)c1-c1ccco1 do in these assays?
ELG1 repair inh: inactive; TDP1 cell CPT: inactive; ALOX12 inh: inactive; Gal4-VP16 FLuc: inactive; RORgamma inh: inactive; DT40 TDP1 no CPT: inactive

Results for Oc1ccc(-c2[nH]ncc2-c2cccc3cccnc23)c(O)c1 ?
ELG1 repair inh: inconclusive; TDP1 cell CPT: 23µM; ALOX12 inh: inactive; Gal4-VP16 FLuc: inconclusive; RORgamma inh: inactive; DT40 TDP1 no CPT: inconclusive

What do the screens show for `Cc1cc(=O)oc2cc(OCC(=O)NCCc3c[nH]c4ccc(F)cc34)ccc12`?
ELG1 repair inh: inconclusive; TDP1 cell CPT: inactive; ALOX12 inh: inactive; Gal4-VP16 FLuc: inactive; RORgamma inh: inactive; DT40 TDP1 no CPT: inactive

Results for NC(N)=N/N=C/c1ccc(Cl)cc1Cl ?
ELG1 repair inh: inactive; TDP1 cell CPT: 16.4µM; ALOX12 inh: inactive; Gal4-VP16 FLuc: inactive; RORgamma inh: inactive; DT40 TDP1 no CPT: 23.1µM

Results for CC(=O)c1cc2c(cc1O)CCCC2 ?
ALOX12 inh: inactive

Results for O=C(N/N=C/C=C\c1ccco1)c1ccccn1 ?
ELG1 repair inh: inconclusive; TDP1 cell CPT: 9.2µM; ALOX12 inh: inactive; Gal4-VP16 FLuc: inactive; RORgamma inh: inactive; DT40 TDP1 no CPT: 16µM

Results for Cc1cccc(C(=O)N2CCC(n3cnnc3C3CC3)CC2)c1 ?
ALOX12 inh: inactive

What do the screens show for `CCCC1=Nc2cc(C(=O)NC(C)c3ccccc3)ccc2Sc2ccc(C)cc21` (centres undefined)?
TDP1 cell CPT: inconclusive; ALOX12 inh: inactive; DT40 TDP1 no CPT: inconclusive

What do the screens show for `CC(=O)Nc1ccc(NC(=O)c2cc(-c3ccccc3)nc3ccccc23)cc1`?
ELG1 repair inh: inconclusive; TDP1 cell CPT: inconclusive; ALOX12 inh: inactive; Gal4-VP16 FLuc: inactive; RORgamma inh: inactive; DT40 TDP1 no CPT: 11.6µM

What do the screens show for `Cc1cc(C)nc(SCC(=O)Nc2ccnc3ccccc23)n1`?
ELG1 repair inh: inconclusive; TDP1 cell CPT: 1.64µM; ALOX12 inh: inactive; Gal4-VP16 FLuc: 0.891µM; RORgamma inh: 2.24µM; DT40 TDP1 no CPT: 0.651µM

Results for COc1ccc2nc(NNC(=O)C3COc4ccccc4O3)sc2c1 (centres undefined) ?
ELG1 repair inh: inactive; TDP1 cell CPT: inconclusive; ALOX12 inh: inactive; Gal4-VP16 FLuc: inconclusive; RORgamma inh: 2.8µM; DT40 TDP1 no CPT: inconclusive

What do the screens show for `O=C(CCCN1C(=O)/C(=C/c2ccco2)SC1=S)Nc1ccccc1C(=O)O`?
ELG1 repair inh: inactive; TDP1 cell CPT: inactive; ALOX12 inh: 31.6µM; Gal4-VP16 FLuc: inactive; RORgamma inh: inactive; DT40 TDP1 no CPT: inconclusive

What do the screens show for `O=C(NCCc1ccccc1)C1CCN(Cc2ccccc2F)CC1`?
ELG1 repair inh: inactive; TDP1 cell CPT: inactive; ALOX12 inh: inactive; Gal4-VP16 FLuc: inactive; RORgamma inh: inactive[10 µM]; DT40 TDP1 no CPT: inactive

What do the screens show for `CCc1ccc(C(=O)Cn2ncc(Cl)c(Cl)c2=O)cc1`?
ELG1 repair inh: inactive; TDP1 cell CPT: 3.7µM; ALOX12 inh: inactive; Gal4-VP16 FLuc: inactive; RORgamma inh: inactive; DT40 TDP1 no CPT: 2.9µM

Results for CC1=C/C(=N\NC(=O)c2ccc(N)cc2)CC1 ?
ALOX12 inh: inactive

What do the screens show for `O=C(CC1(c2cccc(F)c2)CC(=O)N(Cc2cccnc2)C1=O)N1CCCCCCC1` (centres undefined)?
TDP1 cell CPT: inconclusive; ALOX12 inh: inactive; DT40 TDP1 no CPT: inconclusive

Results for O/N=C/c1ccc(Cl)c(Cl)c1 ?
ALOX12 inh: inactive

How did CCCCNC(=S)Nc1ccc(-c2nc3ccc(C)cc3s2)cc1 do in these assays?
ELG1 repair inh: inconclusive; TDP1 cell CPT: inconclusive; ALOX12 inh: inactive; Gal4-VP16 FLuc: inconclusive; RORgamma inh: 3.2µM; DT40 TDP1 no CPT: 18µM

Results for Cc1ccnc(NC(=O)Cc2ccc(-c3ccccc3)cc2)c1 ?
ELG1 repair inh: inconclusive; TDP1 cell CPT: inconclusive; ALOX12 inh: inactive; Gal4-VP16 FLuc: inconclusive; RORgamma inh: 11µM; DT40 TDP1 no CPT: inconclusive

Results for CCOC(=O)c1ccc(NC(=O)C(CC)Sc2nnc3c4ccccc4n(C)c3n2)cc1 (centres undefined) ?
TDP1 cell CPT: 16µM; ALOX12 inh: inactive; DT40 TDP1 no CPT: 18µM

How did O=C(NCCc1ccccc1)C1CCN(Cc2cc3ccccc3n2Cc2cccc(Cl)c2)CC1 do in these assays?
TDP1 cell CPT: inconclusive; ALOX12 inh: inconclusive; DT40 TDP1 no CPT: 21µM

Results for CC(OC(=O)c1nn(C)c(=O)c2ccccc12)C(=O)Nc1ccc(S(=O)(=O)N2CCCCC2)cc1 (centres undefined) ?
ALOX12 inh: inactive

What do the screens show for `CCc1oc2ccccc2c1/C=N/O`?
ALOX12 inh: inactive

Results for O=C(CSc1nnnn1-c1ccccc1)CC(=O)Nc1ccc(Cl)cc1 ?
ELG1 repair inh: 16µM; TDP1 cell CPT: inconclusive; ALOX12 inh: inactive; Gal4-VP16 FLuc: inactive; RORgamma inh: inactive; DT40 TDP1 no CPT: inconclusive

What do the screens show for `COc1cccc(CN2CCC(C(=O)N3CCCCCCNC(=O)CC3)CC2)c1`?
ALOX12 inh: inactive

What do the screens show for `C/C=C/c1ccc(OCC(=O)N2CCc3cc(OC)c(OC)cc3C2)c(OC)c1`?
ELG1 repair inh: inactive; TDP1 cell CPT: inconclusive; ALOX12 inh: inactive; Gal4-VP16 FLuc: inactive; RORgamma inh: inactive; DT40 TDP1 no CPT: 23µM

Results for CC(C)C[C@@H]1CC2=C(C(=O)OC(C)(C)O2)[C@H](c2ccc(Cl)cc2)O1 ?
TDP1 cell CPT: inconclusive; ALOX12 inh: inactive; DT40 TDP1 no CPT: 18µM

How did BrC(=C\c1ccccc1)/C=N/N1CCN(c2ccccn2)CC1 do in these assays?
ELG1 repair inh: inconclusive; TDP1 cell CPT: 0.326µM; ALOX12 inh: inactive; Gal4-VP16 FLuc: inconclusive; RORgamma inh: inconclusive; DT40 TDP1 no CPT: 2.59µM

How did COc1cccc(-c2cc(C(=O)Nc3ccc(N(C)C(C)=O)cc3)c3cc(Br)ccc3n2)c1 do in these assays?
TDP1 cell CPT: 1.84µM; ALOX12 inh: inconclusive; DT40 TDP1 no CPT: 1.84µM

From PubChem BioAssay
